Bioassay records deposited in PubChem by The Scripps Research Institute Molecular Screening Center.
Most compounds without a hit are left out; they make up all but 2.3% or so of the library.
CHO-K1 Ca antag: M1 antagonist counterscreen hit in parental CHO-K1 cells | ATP-induced calcium, Fluo-8 fluorescence | inhibition, % at 3 µM | 0.6% of 360,000 active;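 active means inhibition above a per-plate cutoff, the plate's mean sample inhibition plus 3 SD, cut at about 24% in these data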
CHRM1 PAM: positive allosteric modulators of human M1 muscarinic receptor; P11229; 0.088% of 360,000 active; activation, % at 3 µM; CHO-K1 hM1, Fluo-8 calcium fluorescence, ACh EC20; 0% = ACh EC20, 100% = maximal ACh; in the data active means activation above about 19%, passing the limit was not always enough
Target sequence (P11229 whole entry, looked up): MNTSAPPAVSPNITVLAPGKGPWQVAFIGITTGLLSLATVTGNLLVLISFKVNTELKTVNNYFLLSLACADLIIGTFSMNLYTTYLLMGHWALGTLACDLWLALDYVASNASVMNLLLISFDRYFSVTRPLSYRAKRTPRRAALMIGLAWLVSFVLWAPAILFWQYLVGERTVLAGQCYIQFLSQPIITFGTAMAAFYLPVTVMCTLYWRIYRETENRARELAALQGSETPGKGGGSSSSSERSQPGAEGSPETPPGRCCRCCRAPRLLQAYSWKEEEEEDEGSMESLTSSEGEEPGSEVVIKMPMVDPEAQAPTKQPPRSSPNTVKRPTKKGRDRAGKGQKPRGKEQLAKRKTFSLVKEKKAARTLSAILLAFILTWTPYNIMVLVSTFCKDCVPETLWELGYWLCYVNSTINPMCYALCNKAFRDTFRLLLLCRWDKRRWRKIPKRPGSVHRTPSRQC
M1 antag: human CHRM1 antagonism | AID 588852 | CHO-K1 hM1, Fluo-8 calcium fluorescence, ACh EC80 antagonist | 1.3% of 360,000 active | inhibition, % at 3 µM;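 active means percent inhibition above its own plate's cutoff, namely the mean of that plate's compound wells plus 3 SD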;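 further: peak over basal fluorescence ratio during 140 s after agonist addition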
M1 ag: agonists of human M1 muscarinic receptor; CHO-K1 hM1, Fluo-8 calcium fluorescence, agonist mode; 0% DMSO, 100% acetylcholine EC100; 0.33% of 360,000 active; activation, % at 3 µM;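 active means activation above the run's mean compound activation plus 3 SD, cut at about 16% in these data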;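 further: peak over basal fluorescence ratio within a 140 s kinetic read after compound addition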
CHO-K1 Ca PAM: M1 PAM counterscreen hit in parental CHO-K1 cells. ATP EC20, Fluo-8 calcium fluorescence; 0% at ATP EC20, 100% at ATP max. activation, % at 3 µM. 0.02% of 360,000 active. AID 602247;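 active means activation above the run cutoff, the mean activation of all test compounds plus 3 SD, cut at about 40% in these data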;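 further: peak over basal fluorescence ratio in a 140 s read after ATP addition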
M1 ag parental: M1 agonist counterscreen hit in parental CHO-K1 cells; Fluo-8 calcium fluorescence; scaled to maximal ATP response, vehicle zero; activation, % at 3 µM; 0.48% of 360,000 active; in the data active means activation above about 15%;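 further: untransfected CHO-K1 host cells lacking M1 receptor as counterscreen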
Of the large screens only hits and unclear results are named; the others gave an inactive call.

O=C(CO/N=C/c1ccc2c(c1)OCO2)Nc1cccc(Br)c1	none
COc1ccc(S(=O)(=O)N2CCOCC2)cc1NC(=O)CO/N=C/c1ccccc1OC(F)F	M1 ag parental 15
CCOC(=O)C1CCN(C(=O)Nc2cc(Cl)cc(Cl)c2)CC1	none
O=[N+]([O-])c1ccccc1NCCOc1ccccc1	none
CCN(CC)CC#CCC(O)(c1ccccc1)c1ccccc1	M1 antag 93.4
CC(C)C(=O)Nc1ccc(C(=O)Nc2ccc(S(=O)(=O)N3CCOCC3)cc2)cc1	none
Cc1ccc(S(=O)(=O)N2CCN(C(=O)C3CCN(c4ncnc5sc(C)c(C)c45)CC3)CC2)c(C)c1	CHRM1 PAM 29
COc1ccc(N(CC(=O)Nc2ccc(OC)cc2OC)S(=O)(=O)c2ccccc2)cc1	none
Cc1ccnc(NC(=O)C(Cc2ccccc2)NC(=O)c2ccccc2)c1 (configuration not stated)	none
Cc1ccc(-c2cc(-c3ccccc3)[nH]c(=S)c2C#N)cc1	none
COc1cc(CCC(=O)OCC(=O)Nc2sccc2C(N)=O)cc(OC)c1OC	CHO-K1 Ca antag 39, M1 antag 37
CN(C)CC/C=C1/c2cc(F)ccc2Sc2ccc(Cl)cc21	M1 antag 99
CCOC(=O)N1CCN(c2nc(-c3ccco3)cc(C(F)(F)F)n2)CC1	none
COC(=O)C1=C(CS(=O)(=O)c2ccc(OC)c(OC)c2)NC(=O)NC1c1ccc(O)c(OC)c1 (configuration not stated)	none
CCOC(=O)COn1c(SCC(=O)OCC)nc2ccccc2c1=O	CHO-K1 Ca antag 26
Clc1ccccc1CN(Cc1ccccc1)c1ncnc2nc[nH]c12	none
O=C(CN1C(=O)CCC1=O)Nc1nc2c(F)cc(F)cc2s1	none
Cc1c(C(=O)NCc2ccc(C(F)(F)F)cc2)sc(=O)n1Cc1cccc(F)c1	M1 antag 39, M1 ag 37, M1 ag parental 23
CCOc1ccc(NS(=O)(=O)c2ccc(NC(=S)NC(C)=O)cc2)cc1	M1 ag 34, M1 ag parental 22
Clc1ccc(OCCCCCN2CCOCC2)cc1	none
CC1(c2ccccc2)NC(=O)N(CC(=O)NCc2ccc3c(c2)OCO3)C1=O (configuration not stated)	none
CCc1[nH]nc(C(=O)N2CCCC(C(=O)c3cccc(C(F)(F)F)c3)C2)c1C (configuration not stated)	M1 ag parental 15.5
O=C(Nc1cc(Cl)cc(Cl)c1)c1cccnc1	M1 ag parental 18
CCC(C)NCCOCCOc1ccc(Cl)cc1Br (configuration not stated)	M1 antag 42
O=C(Nc1ccc(Cl)cn1)Nc1ccc(Cl)cn1	none
O=C(COc1ccc(Cl)cc1Cl)NC(=S)Nc1ccc(CN2CCOCC2)cc1	M1 antag 37
Cc1ccc2nc(SCC(=O)N3CCC(Cc4ccccc4)CC3)nc(=O)n2c1	M1 ag 20
S=c1[nH]nc(-c2cccs2)n1/N=C/c1c(Cl)cccc1Cl	M1 ag 20.5
O=C(C1CCC(CNS(=O)(=O)c2cccc3nsnc23)CC1)N1CC=C(c2ccccc2)CC1 (configuration not stated)	CHO-K1 Ca antag 26
Cc1sc2nc(CN3CCCCC3)nc(Cl)c2c1C	none
CNC(=O)COC(=O)c1c2c(nc3ccccc13)CCC2	none
CCN(CCO)Cc1csc2ccccc12	none
CC(NC(=O)Nc1ccc([N+](=O)[O-])cc1)C(c1cccs1)N1CCCC1 (configuration not stated)	M1 ag parental 25.1
C[N+]1(CC(=O)OCCCc2ccccc2)CCCCC1	none
c1ccc(-c2nn3c(C4CCCCC4)nnc3s2)cc1	CHO-K1 Ca antag 25
O=C(c1cc([N+](=O)[O-])ccc1N1CCOCC1)N1CCN(c2ccc([N+](=O)[O-])cc2)CC1	M1 antag 32.4
O=C(Cn1nc(C(=O)O)c2ccccc2c1=O)Nc1cccc(S(=O)(=O)N2CCOCC2)c1	none
